Experiment [1] deals with Staphylococcus aureus. The following applies: Concentration 20 uM; ASSAY_TEST Inhibition of Bacterial Growth; detection method Absorption (OD600); MEDIA CAMHB; plate type 384well; NBS; CORNING #3640; time 18 hr.
Experiment [2] has as its system Escherichia coli. The following applies: Concentration 20 uM; ASSAY_TEST Inhibition of Bacterial Growth; detection method Absorption (OD600); MEDIA CAMHB; plate type 384well; NBS; CORNING #3640; time 18 hr.

Measured potencies and affinities stand elsewhere. Square brackets hold non-standard residues; d marks the D form. Peptide text beside a SMILES is read from it. pGlu = O=C1CC[C@@H](C(=O)O)N1; Thz = O=C(O)[C@@H]1CSCN1

As a reminder, the Inhibition is the change of the read-out against control, counted positive when it falls. For the molecule `CC(COc1ccccc1Cc1ccccc1)N1CCCCC1.O=P(O)(O)O` (stereo not drawn), the Inhibition in experiment [1] is reported as 12.26%; in experiment [2] it was 7.84%.

`O=C([O-])c1cc(=O)c2c(OCC(O)COc3cccc4oc(C(=O)[O-])cc(=O)c34)cccc2o1.[Na+].[Na+]` [CROMOLYN SODIUM]: the results for the Inhibition in experiment [1] and in experiment [2] were 9.1% and -1.24%, respectively.

As for `CCc1cc(C(N)=S)ccn1` [ETHIONAMIDE], the results for the Inhibition in experiment [1] and in experiment [2] were 13.26% and 2.06%, respectively.

In the case of `CN(C)CCC(c1ccc(Cl)cc1)c1ccccn1.O=C(O)/C=C\C(=O)O` (stereo not drawn) [CHLORPHENIRAMINE MALEATE], the Inhibition is reported as -22.38% in experiment [1] and 7.3% in experiment [2].

Consider `CCOC(=O)OC(C)OC1=C(C(=O)Nc2ccccn2)N(C)S(=O)(=O)c2ccccc21` (stereo not drawn) [AMPIROXICAM], for which the Inhibition in experiment [1] is recorded as 16.07%; in experiment [2], -0.97%.

In the case of `CCCc1cc(=O)[nH]c(=S)[nH]1` [PROPYLTHIOURACIL], the Inhibition in experiment [1] is given as 17.4%; in experiment [2], 8.71%.

For `O=C(CCCN1CC=C(n2c(=O)[nH]c3ccccc32)CC1)c1ccc(F)cc1` [DROPERIDOL], the figures for the Inhibition in experiment [1] and in experiment [2] were 14.29% and -7.37%, respectively.

Consider `Cc1sc(N)c(C(=O)c2cccc(C(F)(F)F)c2)c1C`, for which the Inhibition is on record as 5.2% in experiment [1] and -1.03% in experiment [2].

Turning to `Nc1nc2c(ncn2COC(CO)CO)c(=O)[nH]1` [GANCICLOVIR], the Inhibition in experiment [1] came out at 7.88%; in experiment [2], 0.63%.

With `CN1CCN(c2nc3cc(C(F)(F)F)ccc3n3cccc23)CC1.O=C(O)/C=C\C(=O)O.O=C(O)/C=C\C(=O)O`, the values for the Inhibition in experiment [1] and in experiment [2] were 3.37% and 4.75%, respectively.

Regarding `Nc1ncnc2c1ncn2[C@@H]1O[C@H](CO)[C@@H](O)[C@@H]1O` [VIDARABINE], the values for the Inhibition in experiment [1] and in experiment [2] were 17.44% and 6.8%, respectively.

Take `Nc1nc2c(ncn2COCCO)c(=O)[nH]1` [ACYCLOVIR]: the Inhibition in experiment [1] is listed as -22.02%; in experiment [2], 4.79%.

Consider `OCc1cc(C(O)CNCCCCCCOCCCCc2ccccc2)ccc1O` (stereo not drawn) [SALMETEROL], for which the values for the Inhibition in experiment [1] and in experiment [2] were 15.16% and 8.33%, respectively.

Take `COc1ccc(C(=O)NCc2ccc(OCCN(C)C)cc2)cc1OC.Cl`: the values for the Inhibition in experiment [1] and in experiment [2] were -18.22% and 2.89%, respectively.

As to `CCCN[C@H]1CCc2nc(N)sc2C1` [PRAMIPEXOLE], the Inhibition is on record as -18.52% in experiment [1] and 2.75% in experiment [2].

As to `CC(C)(C)NCC(O)c1ccc(O)c(CO)c1.CC(C)(C)NCC(O)c1ccc(O)c(CO)c1.O=S(=O)(O)O` (stereo not drawn) [ALBUTEROL SULFATE], the Inhibition in experiment [1] was 8.55%; in experiment [2], 5.03%.

Consider `CS(=O)(=O)O.Oc1ccc(C2CNCCc3c2cc(O)c(O)c3Cl)cc1` (stereo not drawn) [FENOLDOPAM MESYLATE], for which the figures for the Inhibition in experiment [1] and in experiment [2] were 13.63% and -0.49%, respectively.

Turning to `CC(Oc1c(Cl)cccc1Cl)C1=NCCN1.Cl` (stereo not drawn) [LOFEXIDINE HYDROCHLORIDE], the Inhibition in experiment [1] is given as 7.96%; in experiment [2], 0.12%.

`COC(=O)C1=C(C)NC(C)=C(C(=O)OCC(C)C)C1c1ccccc1[N+](=O)[O-]` (stereo not drawn) [NISOLDIPINE]: the results for the Inhibition in experiment [1] and in experiment [2] were 10.19% and 14.24%, respectively.

Consider `CC[C@]1(O)C[C@@H]2CN(CCc3c([nH]c4ccccc34)[C@@](C(=O)OC)(c3cc4c(cc3OC)N(C)[C@H]3[C@@](O)(C(N)=O)[C@H](O)[C@]5(CC)C=CCN6CC[C@]43[C@@H]65)C2)C1.O=S(=O)(O)O` [VINDESINE SULFATE], for which the Inhibition is listed as 2.71% in experiment [1] and 3.57% in experiment [2].

Turning to `CC(=O)CCCCn1c(=O)c2c(ncn2C)n(C)c1=O` [PENTOXIFYLLINE], the results for the Inhibition in experiment [1] and in experiment [2] were 15.42% and 2.27%, respectively.

For `Cc1ncc([N+](=O)[O-])n1CCO` [METRONIDAZOLE], the Inhibition in experiment [1] is on record as 17.23%; in experiment [2], 2.82%.

Take `COc1cc2nc(N3CCN(C(=O)C4COc5ccccc5O4)CC3)nc(N)c2cc1OC` (stereo not drawn) [DOXAZOSIN]: the results for the Inhibition in experiment [1] and in experiment [2] were 8.23% and 5.29%, respectively.

Turning to `CN1CC(=O)N2[C@H](c3ccc4c(c3)OCO4)c3[nH]c4ccccc4c3C[C@@H]2C1=O`, the Inhibition is 6.36% in experiment [1] and 0.57% in experiment [2].

On to `O=C1N=C([O-])NC1(c1ccccc1)c1ccccc1.[Na+]` [PHENYTOIN SODIUM], for which the Inhibition came out at 10.31% in experiment [1] and 2.45% in experiment [2].

In the case of `CCCCC1=NC2(CCCC2)C(=O)N1Cc1ccc(-c2ccccc2-c2nnn[nH]2)cc1` [IRBESARTAN], the values for the Inhibition in experiment [1] and in experiment [2] were 6.34% and -3.35%, respectively.

On to `Cc1cc2c(s1)Nc1ccccc1N=C2N1CCN(C)CC1` [OLANZAPINE], for which the figures for the Inhibition in experiment [1] and in experiment [2] were 9.67% and 0.45%, respectively.

Consider `O=C1CC[C@@H](C(=O)N2CSC[C@H]2C(=O)O)N1` [PIDOTIMOD] ([pGlu]-[Thz]-OH), for which the values for the Inhibition in experiment [1] and in experiment [2] were 9.9% and 2.88%, respectively.

`Cl.c1ccc(CC2=NCCN2)cc1` [TOLAZOLINE HYDROCHLORIDE]: the Inhibition in experiment [1] was 7.13%; in experiment [2], 4.19%.

The values are drawn from ChEMBL document CHEMBL4513141, “CO-ADD screening of NIH (USA) - Clinical Collection” (2021).
